Source: PubChem (National Center for Advancing Translational Sciences (NCATS))
ATXN2 expr inh = Primary qHTS for Inhibitors of ATXN expression. HEK-293 ATXN2-luciferase reporter, luminescence, 24 h. Potency, µM (doses to about 57 µM), inactives show at the highest dose activity change, negative = inhibition, actives largely listed as inhibitors. actives 0.72% (n = 360,000). AID 1745845, 2022; further: on the % scale 0 is the no-effect control and ±100 the full control effect; nearly all actives have a fitted effect of over 55% in size
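ATXN2-luciferase reporter cells (luciferase flanked by upstream and downstream ATXN2 gene portions) were treated 24 h at 37 °C with compounds at up to 57 uM. SteadyGlo luminescence gave expression; GF-AFC fluorescence gave viability.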
ATXN viability = Viability Counterscreen for Primary qHTS for Inhibitors of ATXN expression; S2 cells (HEK-293 line with an ATXN2-luciferase reporter) viability, CellTiter-Fluor protease fluorescence, 24 h; Potency, µM (series often up to 56.7 µM), usual class: cytotoxic; actives 0.49% (n = 400,000); AID 651635, 2014; further: nearly all actives have a fitted effect of over 40% in size
HepG2 viability = qHTS for Inhibitors of TGF-b: Cytotox Counterscreen | HepG2 CAGA-GFP viability, ATP luminescence, 18 h | actives 0.76% (n = 410,000) | AID 588856, 2011 | Potency, µM (top dose mostly 46.1 µM), for the others: top-dose activity change, negative = cytotoxicity, hits mostly cytotoxic
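HepG2 CAGA-GFP cells (1000/well, DMEM with 1% FBS) received compound, then TGF-beta at 500 pg/mL final, and were incubated 18 hours at 37 degrees C. Viability was read by CellTiter-Glo luminescence. Media-only wells were set as complete cell-killing and DMSO as no toxicity.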
HT1080 IDH1KD tx = qHTS for induction of synthetic lethality in tumor cells producing 2HG: qHTS for the HT-1080-IDH1KD cell line; AID 686971, 2013; actives 2% (n = 360,000); HT-1080 IDH1 knockdown viability, ATP luminescence, 48 h; Potency, µM (doses to about 46.1 µM), without a hit: at the top dose activity, negative = toxicity, hits mostly cytotoxic;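 further: 0% = DMSO wells and -100% = cell-free medium wells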
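After a 2 h attachment period, IDH1KD HT-1080 cells took pin-transferred compound for 48 h at 37 °C; ATP-based luminescence after 10 min room-temperature reagent incubation reported viability.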
TGFb inhibitor = qHTS for Inhibitors of TGF-b; Potency, µM (highest dose often 46.1 µM), for inactives: top-dose activity, negative = inhibition, actives largely listed as inhibitors; HepG2 CAGA-GFP TGF-b/SMAD3 reporter, GFP fluorescence, 18 h; TGF-beta stimulated, 500 pg/mL final; actives 1.2% (n = 410,000); further: on the % scale 0 is the no-effect control and ±100 the full control effect; nearly all actives have a fitted effect of over 65% in size
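Per well, imaged GFP fluorescence of HEPG2 CAGA-GFP cells gives the signal; cells get compound, then TGF-beta (500 pg/mL final), 18 h at 37 degrees C; %Activity versus -TGF-beta and +DMSO controls.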
HT1080-NT tox = qHTS for induction of synthetic lethality in tumor cells producing 2HG: qHTS for the HT-1080-NT fibrosarcoma cell line | HT-1080-NT fibrosarcoma viability, CellTiter-Glo ATP luminescence, 48 h | Potency, µM (highest dose often 46.1 µM), inactives show at the top dose activity, negative = less viability, actives largely listed as cytotoxic | actives 1.6% (n = 360,000);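 further: NT is the 2HG producing partner of a matched IDH1 knockdown line; 0% = DMSO-treated cells and -100% = media-only wells without cells; nearly all actives have a fitted effect of over 55% in size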
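A 48-hour cytotoxicity screen used HT-1080-NT cells plated 2 hours before compound delivery. ATP-based CellTiter-Glo luminescence measured viability, normalized to DMSO and no-cell controls.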
An asterisk follows results filed as active. Most compounds without a hit are left out; they make up all but 3.8% or so of the library. The call rests on the fitted dose curve; in most records, active means well fitted curve in the direction sought with a large enough effect; inconclusive means small, poorly fitted or top-dose-only effect, or another doubt; inactive means no such curve, though single readings can be large; an effect the other way counts as inactive or inconclusive. Potency means the concentration at half of the fitted maximal effect.

How did O=S(=O)(NCC(c1cccs1)S(=O)(=O)c1ccccc1)c1ccccc1 (configuration not stated) do in these assays?
HepG2 viability: 10µM*; TGFb inhibitor: 7.1µM*

Results for CC(C)Oc1ccc(CNC(=O)c2cc3ccccn3n2)cc1 ?
ATXN2 expr inh: 64%; ATXN viability: inactive; HepG2 viability: -2%; TGFb inhibitor: inconclusive

What do the screens show for `c1ccc(-c2nnc(-c3ccccn3)c(-c3ccccn3)n2)nc1`?
ATXN2 expr inh: -10%; ATXN viability: inactive; HepG2 viability: -3%; HT1080 IDH1KD tx: -24%; TGFb inhibitor: 7%; HT1080-NT tox: -24%

What do the screens show for `O=c1c(S(=O)(=O)c2ccc(Cl)cc2)cn(Cc2ccc(F)cc2)c2ccc(F)cc12`?
ATXN2 expr inh: -2%; ATXN viability: inactive; HepG2 viability: 6%; TGFb inhibitor: -6%

Results for OCC1OC(Oc2cccc3ccccc23)C(O)C(O)C1O (configuration not stated) ?
ATXN2 expr inh: 4%; ATXN viability: inactive; HepG2 viability: 13%; HT1080 IDH1KD tx: -5%; TGFb inhibitor: -1%; HT1080-NT tox: -6%

Results for Cc1ncc2c(c1CNC(=O)c1ccc3c(c1)OCO3)CCN(C(=O)c1ccc3ccccc3c1)C2 ?
ATXN viability: inactive

Results for c1ccc(-c2cccc(-c3ccccn3)n2)nc1 ?
ATXN2 expr inh: inconclusive; ATXN viability: inconclusive; HepG2 viability: -56%; HT1080 IDH1KD tx: 0.28µM*; TGFb inhibitor: 42%; HT1080-NT tox: inconclusive

Results for O=C(NCCc1nc2ccccc2n1CCCOc1ccccc1)C1CCCCC1 ?
HepG2 viability: -9%; TGFb inhibitor: inconclusive

How did CCn1c(SCC(=O)c2[nH]c(C)c(C(C)=O)c2C)nnc1-c1ccccc1 do in these assays?
ATXN2 expr inh: -23%; ATXN viability: inactive; HepG2 viability: 3%; HT1080 IDH1KD tx: 16µM*; TGFb inhibitor: inconclusive; HT1080-NT tox: -1%

Results for CC(=O)Nc1ccc(-c2ccnc3c2CC(C)(C(=O)Nc2ccc(Cl)c(C(F)(F)F)c2)O3)cc1 (configuration not stated) ?
ATXN2 expr inh: 20µM*; ATXN viability: 13µM*; HepG2 viability: -59%; HT1080 IDH1KD tx: 16µM*; TGFb inhibitor: inconclusive; HT1080-NT tox: inconclusive

Results for Cc1cccc(NC(=O)CSC2=Nc3ccccc3C3=NC(CCC(=O)NCc4ccco4)C(=O)N23)c1 (configuration not stated) ?
ATXN2 expr inh: 0%; ATXN viability: inactive; HepG2 viability: -13%; TGFb inhibitor: -2%

How did COc1cc(C2=NOC(C(=O)NCc3cccs3)C2)cc(OC)c1OC (configuration not stated) do in these assays?
ATXN2 expr inh: -17%; ATXN viability: inactive; HepG2 viability: -20%; HT1080 IDH1KD tx: 7.3µM*; TGFb inhibitor: -13%; HT1080-NT tox: 5.8µM*

What do the screens show for `CCCCC[C@H](C)N1C[C@@H](COCc2ccccc2)Oc2cc(N3CC[C@@H](O)C3)ccc2S1(=O)=O`?
ATXN2 expr inh: -1%; ATXN viability: inconclusive; HT1080 IDH1KD tx: inconclusive; HT1080-NT tox: inconclusive

What do the screens show for `CN(C)c1ccc(N=Cc2ccnc3ccccc23)cc1`?
HepG2 viability: -34%; TGFb inhibitor: 0%

What do the screens show for `O=C(O)c1ccc(S(=O)(=O)/N=C2\C=C(Nc3ccccc3F)C(=O)c3ccccc32)cc1`?
ATXN2 expr inh: 7.9µM*; ATXN viability: 7.9µM*; HepG2 viability: 4.5µM*; HT1080 IDH1KD tx: 8.2µM*; TGFb inhibitor: 3.2µM*; HT1080-NT tox: inconclusive

What do the screens show for `NC(CCc1ccccc1)c1csc(Nc2ccccn2)n1` (configuration not stated)?
ATXN2 expr inh: inconclusive; ATXN viability: inconclusive; HepG2 viability: -60%; HT1080 IDH1KD tx: 16µM*; TGFb inhibitor: inconclusive; HT1080-NT tox: inconclusive

Results for Cc1nn(C)c(C)c1S(=O)(=O)N(CC(=O)NCCc1ccc(Cl)cc1)c1ccc(C(C)C)cc1 ?
HepG2 viability: -1%; TGFb inhibitor: 1%

What do the screens show for `O=C(Cc1ccc(NC(=O)N2CCSc3ncccc32)cc1)NCCc1ccccc1`?
HepG2 viability: -12%; TGFb inhibitor: 0%

How did Oc1[nH]c2c(Cl)cc(Cl)cc2c1N=NC(=S)NCC1CCCO1 (configuration not stated) do in these assays?
ATXN2 expr inh: 21µM*; ATXN viability: inconclusive; HepG2 viability: -4%; HT1080 IDH1KD tx: -15%; TGFb inhibitor: inconclusive; HT1080-NT tox: -8%

Results for O=C1Nc2ccc(Br)cc2C1=C1CCCCC1 ?
ATXN2 expr inh: -2%; ATXN viability: inactive; HepG2 viability: 2%; HT1080 IDH1KD tx: 16µM*; TGFb inhibitor: -28%; HT1080-NT tox: inconclusive

What do the screens show for `CCOC(=O)C1CCCN(C(=O)c2cc3c(Cl)nc4ccccc4c3s2)C1` (configuration not stated)?
ATXN2 expr inh: 14µM*; ATXN viability: inconclusive; HepG2 viability: -39%; TGFb inhibitor: -24%

How did Cc1nc(N)nc(N)c1CCCc1ccc(Cl)c(Cl)c1 do in these assays?
ATXN2 expr inh: inconclusive; ATXN viability: inconclusive; HepG2 viability: -194%; HT1080 IDH1KD tx: 1.2µM*; TGFb inhibitor: inconclusive; HT1080-NT tox: 8.2µM*

What do the screens show for `Cc1ccc(S(=O)(=O)N2CC3(O)CN(C(=O)OC(C)C)N(C(=O)OC(C)C)CC3(OC(=O)Nc3cccs3)C2)cc1` (configuration not stated)?
ATXN2 expr inh: -6%; ATXN viability: inconclusive; HepG2 viability: -38%; HT1080 IDH1KD tx: -2%; TGFb inhibitor: 13µM*; HT1080-NT tox: -14%
